# Reference: ChEMBL document CHEMBL4513146, “CO-ADD screening of Karazin Kharkiv National University (Ukraine) compounds”
# Entries with a potency or affinity are not part of this list.
# Experiments:
# [1] = system: Klebsiella pneumoniae; conditions: Concentration 32 ug.mL-1;; ASSAY_TEST Inhibition of Bacterial Growth; detection method Absorption (OD600); MEDIA CAMHB; plate type 384well; NBS; CORNING #3640; time 18 hr
# [2] = system: Candida albicans; conditions: Concentration 32 ug.mL-1; ASSAY_TEST Inhibition of Fungal Growth; detection method Absorption (OD530)
# [3] = system: Cryptococcus neoformans; conditions: Concentration 32 ug.mL-1; ASSAY_TEST Inhibition of Fungal Growth; detection method Resazurin; Absorption (OD600-OD570); plate type 384well; NBS; CORNING #3640
SMILES,Inhibition [1] [%],Inhibition [2] [%],Inhibition [3] [%]
COc1ccccc1-n1ccn2c(SCc3ccc(C)cc3)nnc2c1=O,5.79,2.57,-9.44
O=C(Cn1nc2ccc(SC3CCCCC3)nn2c1=O)Nc1ccc2c(c1)OCO2,-18.44,1.48,-3.38
Cc1ccc(-c2cc3c4nn(CC(=O)Nc5ccccc5C)c(=O)n4ccn3n2)cc1C,7.72,19.26,-10.57
CCc1nnc2c(S(=O)(=O)N(Cc3cccc(C)c3)c3ccc(Cl)cc3)cccn12,3.49,0.59,-3.81
O=C(CSc1nnc2c(=O)n(-c3ccccc3)ccn12)Nc1ccc(F)cc1,3.51,4.29,-7.32
Cc1ccc(CN(c2cccc(F)c2)S(=O)(=O)c2ccc3nnc(C)n3c2)cc1,-4.46,1.78,-8.87
CCOc1ccc(-n2ccn3c(SCC(=O)c4cc(C)c(C)cc4C)nnc3c2=O)cc1,2.47,2.99,-7.59
CCCCc1ccc(NC(=O)Cn2nc3c(N4CCSCC4)nc4ccccc4n3c2=O)cc1,15.26,-0.87,-24.44
O=C(Cn1nc2c(Sc3cccc(F)c3)nccn2c1=O)Nc1ccc(Br)cc1,4.85,1.59,-3.57
Cc1ccc(-c2cc3c4nnc(CCC(=O)N5CCN(c6ccccc6F)CC5)n4ccn3n2)cc1C,8.56,3.28,-23.24
